# Measurements reported in ChEMBL document CHEMBL3988442, “University of Dundee, Small-Polar-MMV Screening Library” (2021).
# For some of these results: Potency and affinity values are given separately.
# How the values were obtained:
# Design in all cases: scale not given: direction of the effect not stated beside the values
# [1] = target: Protein translocase subunit SecA (Escherichia coli (strain K12)) (UniProt P10408); assay: Assay to Identify E. coli SecA ATPase Inhibitors; format: functional; settings: 30 µM
# Chain of Protein translocase subunit SecA (Escherichia coli (strain K12)) (P10408 whole entry): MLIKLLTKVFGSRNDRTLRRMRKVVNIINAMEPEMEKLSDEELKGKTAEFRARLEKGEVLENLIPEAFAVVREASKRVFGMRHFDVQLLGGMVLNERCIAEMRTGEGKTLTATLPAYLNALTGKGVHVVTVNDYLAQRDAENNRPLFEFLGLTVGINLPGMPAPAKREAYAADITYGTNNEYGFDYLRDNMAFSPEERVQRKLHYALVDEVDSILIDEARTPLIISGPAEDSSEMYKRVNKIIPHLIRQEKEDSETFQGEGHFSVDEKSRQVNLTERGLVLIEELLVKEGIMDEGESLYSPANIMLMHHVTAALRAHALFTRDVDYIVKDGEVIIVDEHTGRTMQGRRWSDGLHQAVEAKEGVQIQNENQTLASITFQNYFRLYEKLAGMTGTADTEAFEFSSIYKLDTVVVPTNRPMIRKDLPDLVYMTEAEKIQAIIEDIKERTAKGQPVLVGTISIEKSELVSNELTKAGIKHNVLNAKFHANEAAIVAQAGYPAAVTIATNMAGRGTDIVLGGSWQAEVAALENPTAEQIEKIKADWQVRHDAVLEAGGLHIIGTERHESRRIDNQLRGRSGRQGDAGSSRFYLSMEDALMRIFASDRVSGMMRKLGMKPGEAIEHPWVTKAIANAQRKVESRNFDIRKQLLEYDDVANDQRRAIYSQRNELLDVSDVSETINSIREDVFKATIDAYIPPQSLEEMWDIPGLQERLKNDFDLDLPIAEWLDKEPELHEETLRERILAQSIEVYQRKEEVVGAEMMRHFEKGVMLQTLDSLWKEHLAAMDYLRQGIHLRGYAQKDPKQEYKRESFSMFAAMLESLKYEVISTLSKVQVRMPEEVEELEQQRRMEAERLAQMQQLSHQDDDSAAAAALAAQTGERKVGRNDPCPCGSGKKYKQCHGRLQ
# [2] = target: T1, Ubiquitin-activating enzyme e1, putative (Leishmania donovani (strain BPK282A1)) (UniProt E9BSI1); assay: Leishmania donovani Ubiquitin Activating Enzyme (LdE1); format: functional; settings: 30 µM
# T1 sequence (whole entry): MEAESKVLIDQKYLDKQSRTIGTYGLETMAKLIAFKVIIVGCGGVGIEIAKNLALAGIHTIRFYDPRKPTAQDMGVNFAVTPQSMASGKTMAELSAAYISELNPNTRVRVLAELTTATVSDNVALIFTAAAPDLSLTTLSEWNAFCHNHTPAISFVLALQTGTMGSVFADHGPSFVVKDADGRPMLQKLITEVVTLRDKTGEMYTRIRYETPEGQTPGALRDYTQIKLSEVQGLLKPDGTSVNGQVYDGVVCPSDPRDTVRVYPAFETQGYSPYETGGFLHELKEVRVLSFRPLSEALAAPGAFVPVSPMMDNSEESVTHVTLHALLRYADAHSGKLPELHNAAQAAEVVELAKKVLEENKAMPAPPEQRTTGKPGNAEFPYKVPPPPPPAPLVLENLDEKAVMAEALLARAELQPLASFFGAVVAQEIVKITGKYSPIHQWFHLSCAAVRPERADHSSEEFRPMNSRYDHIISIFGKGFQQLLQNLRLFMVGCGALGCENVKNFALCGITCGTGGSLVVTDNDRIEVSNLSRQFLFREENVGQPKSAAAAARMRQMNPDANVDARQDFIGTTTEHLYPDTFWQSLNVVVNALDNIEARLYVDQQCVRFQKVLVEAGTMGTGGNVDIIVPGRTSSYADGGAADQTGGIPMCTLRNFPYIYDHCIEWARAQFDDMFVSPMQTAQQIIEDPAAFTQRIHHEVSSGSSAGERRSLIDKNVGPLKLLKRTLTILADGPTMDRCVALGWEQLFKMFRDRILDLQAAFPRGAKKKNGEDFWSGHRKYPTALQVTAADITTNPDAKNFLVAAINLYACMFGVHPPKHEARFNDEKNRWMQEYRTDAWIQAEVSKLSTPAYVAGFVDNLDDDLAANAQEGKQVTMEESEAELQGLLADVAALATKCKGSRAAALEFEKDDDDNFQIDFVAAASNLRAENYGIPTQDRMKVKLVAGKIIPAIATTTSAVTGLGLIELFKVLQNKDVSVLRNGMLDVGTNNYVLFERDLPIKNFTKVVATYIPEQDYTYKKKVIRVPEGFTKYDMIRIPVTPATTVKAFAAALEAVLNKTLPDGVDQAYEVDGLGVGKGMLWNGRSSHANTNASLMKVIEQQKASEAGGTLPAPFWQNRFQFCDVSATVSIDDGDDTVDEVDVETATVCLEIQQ
# [3] = target: AMP-activated protein kinase, AMPK (Homo sapiens) (UniProt P54646+O43741+P54619+Q9UGJ0+Q9Y478+Q13131+Q9UGI9); assay: AMP-dependent Kinase enzyme assay. An in vitro enzyme assay that detects ADP turnover that is directly proportional to AMPK activity. This uses naive AMPK that is activated during the assay with MK-8722; format: functional; settings: 30 µM
# [4] = target: Sialic acid-binding Ig-like lectin 9 (Homo sapiens) (UniProt Q9Y336); assay: Hs-Siglec9 ALPHAscreen SOP 20170721; settings: 10 µM
# Chain of Sialic acid-binding Ig-like lectin 9 (Homo sapiens) (Q9Y336 whole entry): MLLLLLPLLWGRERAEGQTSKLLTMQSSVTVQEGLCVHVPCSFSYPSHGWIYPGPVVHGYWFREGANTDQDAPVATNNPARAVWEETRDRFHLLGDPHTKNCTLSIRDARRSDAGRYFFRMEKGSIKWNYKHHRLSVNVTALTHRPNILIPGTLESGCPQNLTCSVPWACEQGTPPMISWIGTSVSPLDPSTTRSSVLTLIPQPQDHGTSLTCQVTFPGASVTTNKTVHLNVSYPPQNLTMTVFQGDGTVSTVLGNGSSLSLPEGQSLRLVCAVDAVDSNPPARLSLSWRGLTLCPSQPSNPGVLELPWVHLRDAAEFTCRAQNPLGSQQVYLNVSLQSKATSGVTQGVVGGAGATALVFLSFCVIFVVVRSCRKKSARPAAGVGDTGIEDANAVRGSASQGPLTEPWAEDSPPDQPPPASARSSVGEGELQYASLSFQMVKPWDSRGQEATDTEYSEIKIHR
# [5] = test system: Trypanosoma cruzi; assay: Trypanosoma cruzi phosphomannomutase and mannose-1-phosphate guanylyltransferase assay; format: functional; settings: 10 µM
# [6] = target: T2, Arginase-2, mitochondrial (Homo sapiens) (UniProt P78540); assay: in vitro enzyme assay to detect the production of urea directly proportional to the activity of Arginase II; format: functional; settings: 33.3 µM; also: in the data most compounds retested in dose-response had high values
# T2 sequence (whole entry): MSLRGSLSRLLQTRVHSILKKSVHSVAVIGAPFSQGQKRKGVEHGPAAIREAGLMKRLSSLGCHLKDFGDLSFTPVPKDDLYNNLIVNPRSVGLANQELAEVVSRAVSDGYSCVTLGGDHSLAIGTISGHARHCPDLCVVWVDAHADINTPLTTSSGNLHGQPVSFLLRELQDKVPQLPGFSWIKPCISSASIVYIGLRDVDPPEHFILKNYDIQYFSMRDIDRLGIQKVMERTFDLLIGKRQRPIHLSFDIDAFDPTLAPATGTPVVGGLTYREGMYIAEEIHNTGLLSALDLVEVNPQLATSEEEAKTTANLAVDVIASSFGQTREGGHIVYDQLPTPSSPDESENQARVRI
# [7] = target: T3, Proteasome subunit beta (Trypanosoma cruzi) (UniProt O96673); assay: Trypanosoma cruzi proteasome chymotrypsin-like activity (TcProtChymo) assay.; also: in the data most compounds retested in dose-response had high values; format: functional; settings: 9.37 µM
# T3 sequence (whole entry): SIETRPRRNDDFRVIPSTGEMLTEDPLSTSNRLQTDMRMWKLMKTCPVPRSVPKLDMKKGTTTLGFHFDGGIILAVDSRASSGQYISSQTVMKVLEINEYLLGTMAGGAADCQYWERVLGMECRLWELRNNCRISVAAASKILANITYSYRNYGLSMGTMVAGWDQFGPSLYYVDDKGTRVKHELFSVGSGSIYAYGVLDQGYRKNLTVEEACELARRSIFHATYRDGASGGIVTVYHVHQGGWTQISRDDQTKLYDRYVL
# [8] = species on record: Homo sapiens; assay: To identify inhibition of the IFN signalling (Jak-Stat) pathway via expression of an eGFP reporter gene under the control of an IFN-stimulated response element (ISRE) containing MxA promoter.; format: functional; settings: 30 µM
# [9] = target: T4, Tyrosyl-tRNA synthetase, putative (Trypanosoma cruzi (strain CL Brener)) (UniProt Q4DSP6); assay: Trypanosoma cruzi tyrosyl tRNA synthetase (TcYRS) _High Tyrosine SOP; format: functional; settings: 30 µM; also: in the data most compounds retested in dose-response had high values
# T4 sequence (whole entry): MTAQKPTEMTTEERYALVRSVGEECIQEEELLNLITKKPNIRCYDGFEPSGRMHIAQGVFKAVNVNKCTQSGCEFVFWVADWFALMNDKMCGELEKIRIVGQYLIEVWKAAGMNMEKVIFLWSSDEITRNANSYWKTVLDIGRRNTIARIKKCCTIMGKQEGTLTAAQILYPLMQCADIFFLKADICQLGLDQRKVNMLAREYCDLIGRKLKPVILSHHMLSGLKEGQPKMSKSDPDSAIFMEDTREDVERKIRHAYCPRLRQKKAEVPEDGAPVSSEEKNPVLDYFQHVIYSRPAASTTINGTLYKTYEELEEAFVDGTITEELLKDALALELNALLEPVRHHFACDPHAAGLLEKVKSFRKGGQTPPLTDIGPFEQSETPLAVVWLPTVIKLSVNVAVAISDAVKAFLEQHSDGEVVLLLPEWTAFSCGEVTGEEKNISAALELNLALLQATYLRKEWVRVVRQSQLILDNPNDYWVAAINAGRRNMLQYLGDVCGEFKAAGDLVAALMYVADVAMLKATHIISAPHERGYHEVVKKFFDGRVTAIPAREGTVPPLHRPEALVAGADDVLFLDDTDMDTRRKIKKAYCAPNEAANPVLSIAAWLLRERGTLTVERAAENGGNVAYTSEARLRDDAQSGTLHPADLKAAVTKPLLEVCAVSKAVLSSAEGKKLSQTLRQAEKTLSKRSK
# [10] = target: T4, Tyrosyl-tRNA synthetase, putative (Trypanosoma cruzi (strain CL Brener)); assay: Trypanosoma cruzi tyrosyl tRNA synthetase (TcYRS) SOP; format: functional; settings: 30 µM
# [11] = target: Chromo domain-containing protein 1 (Saccharomyces cerevisiae (strain ATCC 204508 / S288c) (Baker's yeast)) (UniProt P32657); assay: ScCHD-1 Enzyme Inhibition Assay; format: functional; settings: 30 µM; also: in the data most compounds retested in dose-response had high values
# Chain of Chromo domain-containing protein 1 (Saccharomyces cerevisiae (strain ATCC 204508 / S288c) (Baker's yeast)) (P32657 whole entry, the tested form may be a part): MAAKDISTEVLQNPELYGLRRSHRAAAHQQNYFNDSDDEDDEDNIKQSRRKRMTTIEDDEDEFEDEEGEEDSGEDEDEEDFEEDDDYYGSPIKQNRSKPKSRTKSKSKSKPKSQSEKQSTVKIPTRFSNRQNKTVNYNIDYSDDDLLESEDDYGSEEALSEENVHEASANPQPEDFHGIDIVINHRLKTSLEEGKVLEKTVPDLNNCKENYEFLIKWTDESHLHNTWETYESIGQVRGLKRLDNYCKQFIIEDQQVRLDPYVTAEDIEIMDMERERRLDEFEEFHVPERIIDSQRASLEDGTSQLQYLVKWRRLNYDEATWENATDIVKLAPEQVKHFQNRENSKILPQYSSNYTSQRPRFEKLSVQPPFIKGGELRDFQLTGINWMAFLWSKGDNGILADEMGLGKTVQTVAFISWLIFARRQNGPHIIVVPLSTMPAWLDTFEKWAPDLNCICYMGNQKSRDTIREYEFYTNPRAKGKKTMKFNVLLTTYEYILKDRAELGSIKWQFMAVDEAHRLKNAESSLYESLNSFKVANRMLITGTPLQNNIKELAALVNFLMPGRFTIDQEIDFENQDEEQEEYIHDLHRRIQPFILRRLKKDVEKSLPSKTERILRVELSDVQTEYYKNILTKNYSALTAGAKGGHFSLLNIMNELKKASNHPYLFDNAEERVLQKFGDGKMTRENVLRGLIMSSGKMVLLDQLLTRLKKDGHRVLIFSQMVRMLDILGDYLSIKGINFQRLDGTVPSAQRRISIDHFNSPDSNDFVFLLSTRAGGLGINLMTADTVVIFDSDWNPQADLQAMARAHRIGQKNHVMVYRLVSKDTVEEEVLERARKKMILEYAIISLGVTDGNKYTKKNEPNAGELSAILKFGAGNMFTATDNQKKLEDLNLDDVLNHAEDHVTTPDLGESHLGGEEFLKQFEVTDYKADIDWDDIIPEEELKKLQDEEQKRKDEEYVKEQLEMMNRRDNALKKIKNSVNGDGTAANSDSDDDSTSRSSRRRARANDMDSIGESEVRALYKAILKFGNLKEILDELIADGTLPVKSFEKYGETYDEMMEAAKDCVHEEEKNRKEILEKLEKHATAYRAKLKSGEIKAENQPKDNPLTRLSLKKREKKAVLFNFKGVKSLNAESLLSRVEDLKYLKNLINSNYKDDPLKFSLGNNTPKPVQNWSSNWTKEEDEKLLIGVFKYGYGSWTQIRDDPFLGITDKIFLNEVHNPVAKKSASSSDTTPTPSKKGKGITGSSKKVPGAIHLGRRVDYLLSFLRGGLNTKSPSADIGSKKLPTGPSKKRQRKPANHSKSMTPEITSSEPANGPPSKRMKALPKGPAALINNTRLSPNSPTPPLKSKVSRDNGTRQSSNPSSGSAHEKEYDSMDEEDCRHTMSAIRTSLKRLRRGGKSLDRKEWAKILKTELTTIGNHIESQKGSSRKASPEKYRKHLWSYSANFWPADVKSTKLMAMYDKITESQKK
SMILES,Percent Effect [1] [%],Percent Effect [2] [%],Percent Effect [3] [%],Percent Effect [4] [%],Percent Effect [5] [%],Percent Effect [6] [%],Percent Effect [7] [%],Percent Effect [8] [%],Percent Effect [9] [%],Percent Effect [10] [%],Percent Effect [11] [%]
CC(=O)NCCNC(=O)N(C)Cc1ccc2c(c1)OCCO2,-3.01,0,-0.74,-6.13,-4.92,6.1,1.79,7.44,4.95,13.4,-1.92
CNC(=O)c1ccc(CN2CCC(N(C)Cc3noc(C)n3)C2)cc1 (stereo not given),-2.92,18.2,-3.53,-3.54,-2.25,4.42,15.9,22.1,-1.91,14.1,-19.2
O=C(CN1CCOC(Cn2cccn2)C1)Nc1nccs1 (stereo not given),-3.64,21.6,-3.52,14.3,6.22,-1.29,8.8,7.16,5.94,25.6,-6.75
O=C(NCC(Cc1cccc(F)c1)N1CCCC1=O)c1ccccc1 (stereo not given),-6.41,-5.48,27.6,-11,-5.68,0,13.1,6.32,1.07,5,-2.23
Cc1cc(C)n(CC2CCCN2C(=O)Cc2c(C)noc2C)n1 (stereo not given),-7.56,8.11,-14.7,23.5,2.92,-9.62,9.37,15.8,4.43,13.6,-11.4
Cc1cc(C)n(C2CN(CC(O)c3ccc(F)cc3)C2)n1 (stereo not given),-2.64,-15.6,-6.46,8.34,0.936,-5.34,12.3,4.19,6.8,12.2,-6.46
O=c1c2cnc(N3CCCCC3)nc2ccn1-c1ccccc1,-4.04,9.33,-3.82,-5.64,4.71,-7.22,15,8.11,2.12,10.3,-8.21
Cc1cc(NC(=O)C(c2cccc(F)c2)N2CCOCC2)ccn1 (stereo not given),-4.97,10.5,2.55,5.76,1.66,-9.47,10.6,3.19,2.13,7.79,-7.19
COc1cc(C)sc1C(=O)N1CC(c2cccnc2)C1,-4.73,2.7,4.4,-2.39,-3.86,-1.91,9.65,-1.77,1.59,9.76,-1.11
O=C(CCCOCc1ccccc1)N1CCCC1c1ccccn1 (stereo not given),-2.89,0,-0.0464,-0.638,2.55,7.99,5,-30.4,0.493,3.8,-2.69
CC(O)CN1CCN(C(=O)c2ccc3c(c2)COC3)CC1 (stereo not given),-5,10.1,-4.14,3.8,6.14,-4.18,3.19,-12.6,4.43,16.5,-13.8
CS(=O)(=O)c1ccc(CNCC2CCN(CCO)CC2)cc1,-6.48,0,-13.5,3.88,-4.9,-3.64,6.03,21.2,-2.15,-5,-3.22
Cc1ccc(-c2ncc(C(=O)NCCNc3ncccn3)s2)c(C)c1,-2.83,5.41,2.58,1.25,7.83,-2.4,1.8,11.8,5.42,16.1,-8.22
CCn1cc(C(=O)NCc2csc(Br)c2)cn1,-4.42,3.8,6.27,4.51,-2.97,3.23,7.72,13.6,-1.04,7.59,-2.95
Cn1cc(CN2CC3(CCN(C(=O)c4ccoc4)C3)C2)cn1,-1.29,-2.74,4.12,-0.00343,-3.77,-1.6,10.2,15.8,-1.04,-1.24,-6.08
COc1cc(CC(O)CO)c(OC)c2c1OCO2 (stereo not given),-6.55,14.7,-12.3,4.03,6.29,-12.5,9.8,5.7,8.47,15.4,-21.2
Cc1ccc(CN2C[C@@H]3COC[C@H](NS(C)(=O)=O)[C@@H]3C2)o1,-3.56,13.3,3.44,-1.89,-4.05,-56.8,7.86,12.6,4.17,15,-6.77
COc1ccc(CN2CCn3cc(CN4CCCCC4)nc3C2)cc1,-4.9,2.6,1.83,-4.04,-0.888,-4.52,10.3,-6.42,3.17,-8.97,-2.75
Cc1ncsc1C(=O)N1CCCN(Cc2cscn2)CC1,-2.64,5.2,1.53,0.904,3.82,-1.9,-3.8,-3.73,6.67,9.41,-14.3
O=C(CC1CC1)N1CCC2(CC1)CN(c1ncccn1)CCO2,-2.48,2.67,5.17,6.83,-6.89,-5.83,5.9,9.78,-5.32,-1.28,-7.95
